# Reference: PubChem BioAssay (NCATS)
# Records with an inconclusive call do not appear. A call without a number means that no potency is given here. Activity calls are given as the source filed them. The call rests on the fitted dose curve; in most records, active means well fitted inhibition curve with a large enough effect; inconclusive means small, poorly fitted or top-dose-only effect; inactive means flat fitted curve, though single readings scatter.
# Experiment: qHTS for Inhibitors of Plasmodium falciparum (DD2) proliferation (AID 504314)
# Conditions: P. falciparum Dd2 in erythrocytes, SYBR Green growth, 72 h; series mostly up to 1.12 µM
# Procedure, shortened: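 Quantitative HTS growth inhibition: SYBR Green I binding to parasite DNA after 72 h drug exposure of infected erythrocytes (0.3% parasitemia, 2.5% hematocrit). Signals normalized per plate to inhibitor and vehicle wells.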
# Potency means the concentration at half of the fitted maximal effect.
row,Structure (SMILES),Potency
1,COC/C=C/C1=CC2=CC(=O)C(C)(OC(=O)c3cnc4ccccc4n3)C(=O)C2=CN1CCCCO (stereo not drawn),inactive
2,CCN1C(=O)N[C@@H](c2cccs2)C(C(C)=O)=C1C,inactive
3,CC(=O)C1=C(C)N(Cc2ccccc2)C(=O)N[C@H]1c1ccco1,inactive
4,COC(=O)C1=C(C(=O)OC)[C@@H]2N(C)c3ccc(OC)cc3[C@@]23C[C@@H](C(=O)OC)N(S(=O)(=O)c2cccs2)C3=N1,inactive
5,COC(=O)[C@]1(C)C=C[C@@H](C)[C@H](c2ccccc2Br)N1C(=O)C(F)(F)F,inactive
6,COC(=O)C1(C(=O)OC)CC(CO)C(=O)[C@@H]1c1ccccc1 (stereo partly drawn),inactive
7,COC(=O)[C@@H](NC(=O)N1CCc2nc(-c3ccccc3)c3c(c2C1)CO[C@@H](C)C3)C(C)C,inactive
8,CCN1C(=O)[C@@H]2[C@H]3[C@H](O)[C@H](O)CC(=NO[C@@H](C)c4cc(-c5c(C)cc(C)cc5C)no4)[C@@H]3CC[C@H]2C1=O,inactive
9,CC1(C)O[C@@H]2[C@@H](O1)C(c1ccccc1)(c1ccccc1)OP(=O)(O)OC2(c1ccccc1)c1ccccc1,inactive
10,COc1cc2c(cc1OC)[C@@H]1O[C@](CCCCN3C(=O)c4ccccc4C3=O)(C2)Oc2cc(C)n(-c3ccccc3)c(=O)c21,1.69 µM (active)
11,CCCCc1nc2c(c3c1C[C@H](C)OC3)CN(S(=O)(=O)c1ccc(Cl)c3nonc13)CC2,inactive
12,COC(=O)CC=C[C@@H](C)[C@H](OC)c1cc(F)ccc1Br,inactive
13,COC(=O)N[C@@H](c1ccccc1)[C@]1(C(=O)OC)CCCC1=O,inactive
